Source: PubChem
USP28 block: blocks human USP28 ubiquitin-rhodamine cleavage | purified USP28, Ub-rhodamine cleavage fluorescence, 30 min | Q96RU2 | inhibition, % at 25 µM | 47,000 compounds, 3% hits
USP30 block: blocks human USP30 ubiquitin-rhodamine cleavage. Q70CQ3. purified USP30, Ub-rhodamine cleavage fluorescence. inhibition, % at 25 µM. 47,000 compounds, 5.3% hits. AID 1645860
Target sequence (Q70CQ3 whole entry, looked up): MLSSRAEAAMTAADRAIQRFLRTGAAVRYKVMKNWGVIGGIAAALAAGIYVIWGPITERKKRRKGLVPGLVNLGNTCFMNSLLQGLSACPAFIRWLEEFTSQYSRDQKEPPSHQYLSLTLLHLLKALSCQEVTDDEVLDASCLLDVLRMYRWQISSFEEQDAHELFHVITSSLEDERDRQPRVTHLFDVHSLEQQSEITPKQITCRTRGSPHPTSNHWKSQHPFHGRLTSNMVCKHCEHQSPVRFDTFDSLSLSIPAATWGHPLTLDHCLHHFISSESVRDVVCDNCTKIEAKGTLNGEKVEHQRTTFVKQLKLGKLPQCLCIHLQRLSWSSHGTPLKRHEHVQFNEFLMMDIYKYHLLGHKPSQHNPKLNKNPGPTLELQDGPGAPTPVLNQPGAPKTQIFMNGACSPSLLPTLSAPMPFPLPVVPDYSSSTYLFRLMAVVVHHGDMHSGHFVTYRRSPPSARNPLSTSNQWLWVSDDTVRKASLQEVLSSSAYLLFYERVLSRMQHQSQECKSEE
* marks the source's active call; other numbers are inactive results. Rows were chosen to be rich in hits. Some 7% of all compounds tested hit in one or more screens of this group. No stated cut-off is given here; in the data, active means inhibition above about 30%; inactive means the rest.

SMILES | USP28 block | USP30 block
CC(=O)Nc1ccc(Sc2ccc(C)cc2)cc1 | 7 | -26
CC(OC(=O)c1ccccc1Sc1ccccc1C#N)C(=O)Nc1cccc([N+](=O)[O-])c1 (stereo not given) | 27 | 36*
CC(C)Cc1nc(SCC(=O)Nc2cccc3ccccc23)c2c(=O)n(C)c(=O)n(C)c2n1 | 5 | 18
O=C(Cn1ccc2ccn(Cc3ccccc3)c2c1=O)Nc1cccc(F)c1 | 3 | 18
CCc1ccc(-c2cc(C(=O)NCc3ccccc3OC)c3cc(Br)ccc3n2)cc1 | 0 | -27
COc1cc(OC)c(NC(=O)Cn2c(=O)n(Cc3ccccc3Cl)c(=O)c3cc(OC)c(OC)cc32)cc1Cl | 36* | 60*
Cc1noc(C)c1CCn1ccc2ccn(Cc3cccnc3)c2c1=O | 9 | 4
O=C(NCc1ccco1)C(=O)Nc1ccc(F)c(Cl)c1 | -12 | -11
COc1ccc(C(=O)NCCCn2c(-c3ccc(C)cc3)nc3cccnc32)cc1OC | -59 | -162
O=C(C1CCN(S(=O)(=O)c2ccc(Cl)cc2)CC1)N1CCOCC1 | -3 | -4
Cc1cc(C)n2ncc(C(=O)NCc3ccc4c(c3)OCO4)c2n1 | -1 | -38
CCOc1ccc(C(=O)CN2C(=O)c3ccccc3OC(C)C2=O)cc1 (stereo not given) | 10 | 29
CN1C(=O)COc2cc(-c3noc(C(=O)NCc4ccc(F)cc4)n3)ccc21 | 11 | 76*
Cc1ccc(OC(C)C(=O)N2CCC(c3[nH]nc4nccnc34)CC2)cc1C (stereo not given) | 15 | 0
O=C(Nc1cccc(-c2ccc(N3CCOCC3)nn2)c1)c1ccccc1Br | 7 | 39*
O=C(NCc1ccncc1)c1nc(-c2ccc3[nH]ccc3c2)no1 | 5 | 1
O=C(Nc1cccc(Cl)c1)N1CCC(c2cc(-c3ccco3)n[nH]2)CC1 | 39* | -79
O=C(CCc1nnc2n(Cc3ccccc3Cl)c(=O)c3ccccc3n12)NCc1ccccc1 | 5 | -3
NC(=O)N[C@@H]1C[C@@H](Oc2ccccc2)[C@H](O)[C@H]1N1CCCC1 | 0 | -13
O=C(Nc1ccccc1F)c1sccc1Oc1ccc([N+](=O)[O-])cc1F | 17 | 40*
COc1ccc(OCC(=O)N(Cc2cccc3ccccc23)c2ccccn2)cc1 | -4 | 4
Cc1ccc(NC(=O)Cn2cc(S(=O)(=O)N3CCOCC3)ccc2=O)cc1C | -4 | 4
CC1Cc2ccccc2N1S(=O)(=O)c1cccc(C(=O)N2CCCc3ccccc32)c1 (stereo not given) | -2 | -37
CCC(=O)Nc1c(C)noc1/C=C\c1ccc(S(=O)(=O)N(C)c2ccc(C)cc2)cc1 | -9 | -18
CC(Sc1nc2ccccc2[nH]1)C(=O)Nc1ccc2c(c1)OCCO2 (stereo not given) | 28 | -33
SMILES | USP28 block | USP30 block
CC(Cc1ccccc1)NC(=O)[C@H](C)N1C(=O)N2CCc3c([nH]c4ccccc34)[C@@]2(C)C1=O (stereo not given in full) | -9 | -19
Cc1c(C(=O)NCC2(N3CCCCC3)CCCCC2)oc2c1ccc1ccccc12 | -43 | -128
COc1ccc(N2C(=O)c3ccccc3C2C(=O)NCc2ccccc2OC)cc1 (stereo not given) | 0 | 5
CCn1cnc2ccc(C(=O)NC3CC3)cc2c1=O | 62* | 1
COc1ccccc1OCC(=O)Nc1ccc2c(c1)CCC(=O)N2Cc1ccccc1 | 15 | 54*
COc1ccc(OC)c(-c2cn3ccn(-c4ccc5c(c4)CCC5)c(=O)c3n2)c1 | 21 | 51*
O=C1CC(c2ccc(Cl)cc2)n2nc(NC(=O)c3cccs3)nc2N1 (stereo not given) | 10 | 26
Cc1ccccc1NC(=O)Nc1ccccc1OCc1cc(=O)n2cccc(C)c2n1 | 28 | 43*
Cc1cccc(NC(=O)CNC(=O)c2ccc(-c3noc(C4CCCC4)n3)cc2)c1C | 2 | 35*
Cn1c(SCc2ccccc2F)nnc1-c1ccc2c(c1)OCCCO2 | 7 | 14
Cc1cc(C)c2c(c1)cc(C)c1nn(CC(N)=O)c(=O)n12 | 0 | 10
COc1cc(CC(=O)Nc2cc(S(=O)(=O)N3CCCCC3)ccc2Cl)cc(OC)c1OC | 5 | 16
COc1ccc(CCNc2cc3n(c(=O)n2)CCc2cc(OC)c(OC)cc2-3)cc1OC | -20 | -46
COc1ccc(-c2nnc(Cc3nc(-c4ccc(C)cc4)no3)o2)cc1 | -7 | -40
COc1ccc(CNC(=O)c2ccccc2-c2ccccc2C#N)cc1 | -1 | -8
Cn1cccc1C(=O)NC1CC(=O)N(c2ccc3c(c2)OCO3)C1 (stereo not given) | 3 | -2
CN(c1ccccc1)S(=O)(=O)c1ccc(Cl)c(C(=O)N2CCCc3ccccc32)c1 | 10 | 24
COc1ccc(COc2ncnc3ccc(Br)cc23)cc1F | 7 | -30
COc1ccc(-c2cc(-c3nnc(COC(=O)c4cccc([N+](=O)[O-])c4C)o3)c3ccccc3n2)cc1OC | 1 | -28
Cc1c(S(=O)(=O)Nc2ccc(F)cc2)cc(C(=O)N2CCCC2)n1C | 2 | 11
Cc1nc2n(n1)CCN(C(=O)c1cc3nc(C4CC4)cc(C(F)(F)F)n3n1)C2 | -8 | 2
CC(C)CCN1C[C@H]2C[C@H](C(=O)NCC3CC3)[C@@H](C1)O2 | 0 | -5
Cc1cnc(CN2CCCC(c3ccc4cn[nH]c4n3)C2)cn1 (stereo not given) | 0 | -2
COc1ccc(NS(=O)(=O)c2ccc(C(=O)Nc3cccc(C(C)=O)c3)cc2)cc1 | 12 | 3
O=C(Cn1cnc2sc(-c3ccccc3)cc2c1=O)N(Cc1ccccc1F)C1CC1 | 31* | 35*
SMILES | USP28 block | USP30 block
O=C(c1cccnc1)N1CC[C@@H]2CN(Cc3ccc(Cl)cc3)S(=O)(=O)[C@@H]2CC1 | -10 | -20
CCOC(=O)c1ccc(NC(=O)Cn2c(=O)n(CC(=O)NCc3ccco3)c(=O)c3ccccc32)cc1 | 28 | 59*
CCC(=O)N1c2ccccc2NC2=C(C(=O)CC(c3ccccc3OCc3ccccc3)C2)C1c1ccccc1 (stereo not given) | 9 | 61*
O=C(CNc1nc(Nc2ccccc2F)nc(Nc2ccccc2F)n1)Nc1ccccc1 | 49* | 81*
CCc1ccc(S(=O)(=O)NCc2c(C)nc3sc(C)nn23)cc1 | -8 | -13
COc1ccccc1CNC(=O)c1ccc(-c2csc(C)n2)cc1 | 27 | 1
COC(=O)C1(Cc2ccc(O)cc2)OC(=O)C(O)=C1c1ccc(O)cc1 (stereo not given) | 78* | 70*
Cc1ccc(S(=O)(=O)N2CCCC(c3nc(-c4ccccn4)no3)C2)cc1 (stereo not given) | -37 | -137
COc1ccc(CCNC(=O)c2cc(C3CC3)nc3c2cnn3C(C)C)cc1 | 68* | -6
CCc1ccccc1NC(=O)C1=CC(c2ccc(F)cc2)=NS(=O)(=O)N1C | 11 | 26
CC(=O)Nc1ccc(NC(=O)Nc2ccc(F)cc2)cc1 | 19 | 30*
O=C(NCCn1ncc2c(=O)n(Cc3cccc(Cl)c3)cnc21)c1ccco1 | 13 | 16
COC1C(O)=C2C(=O)O/C(C)=C/C=C/C=C/C=C/CC(c3ccccc3)NC(=O)/C=C/C=C/C=C\C=C\C2(C)C1O (stereo not given) | 31* | -51
O=C(Cc1ccccc1)c1ccc(Br)s1 | 35* | 9
O=C(Nc1cccc(-c2ccc(N3CCOCC3)nn2)c1)c1cccc2ccccc12 | -3 | 1
